In PubChem BioAssay AID1159580 (chemical genetic matrix, 2015):
The whole screen tested about 5,500 compounds, of which about 2,000 (36%) were called active. Not shown: some 18% with an inconclusive outcome. No stated cut-off is given here; in the data, active means normalized growth mostly below about 0.91 (no sharp cut-off); inconclusive means no clear call, values can overlap the other calls; inactive means mostly above about 0.92. Some of the results follow.

Test: chemical genetic growth profiling, strain panel (AID 1159580);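 further: tested at 20 µM; growth read once vehicle control cultures reached saturation at 30 °C; 1 = growth at the plate median or of vehicle wells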
Conditions: S. cerevisiae deletion strains, growth OD

Measured: normalized growth

C=CCN1CC[C@]23c4c5ccc(O)c4O[C@H]2/C(=N\NC(=O)c2ccccc2)CC[C@@]3(O)[C@H]1C5
inactive: locus YAL013W, strain DEP1, stronger effect = lower value 0.989 | locus YAL040C, strain CLN3, stronger effect = lower value 1.06 | locus YCL061C, strain MRC1 (second series), stronger effect = lower value 0.987 | locus YDR363W, strain ESC2, stronger effect = lower value 0.998 | locus YER002W, strain NOP16, stronger effect = lower value 1.03 | locus YGR078C, strain PAC10, stronger effect = lower value 0.985 | locus YNL153C, strain GIM3, stronger effect = lower value 0.983 | locus YNL175C, strain NOP13, stronger effect = lower value 0.993 | locus YNL197C, strain WHI3, stronger effect = lower value 0.996 | locus YNL224C, strain SQS1, stronger effect = lower value 1 | locus YOR083W, strain WHI5 (second series), stronger effect = lower value 0.991 | locus YPL241C, strain CIN2, stronger effect = lower value 0.996
